The record followed here is the supplement of paper PMC10338343.

± gives the standard deviation. In all, about 6,200 sequences were measured (“pre-steady-state target cleavage rate”: median about 0.29, highest 2% from about 2 on). The full list was thinned out, with the highest values kept by preference.

The test system of the experiment is MIWI (PIWIL1) piRISC loaded with piRNA #1 (30 nt). Nature of the experiment: pre-steady-state target cleavage rate (min^-1); MIWI and MILI are mouse PIWI proteins and EfPiwi is from a freshwater sponge; tags in brackets are library labels; higher = faster piRNA-guided slicing of the target. To be noted: guide: piRNA #1 5'p-UGAGGUAGUAGGUUGUAUAGUAUCCAGAGG; auxiliary factor: 500 nM mouse GTSF1. The protocol:
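Cleave-'n-Seq: a library of target RNAs (target site embedded in constant flanks, ACAGCATTCCGCGTTAGTGATATCCG... 5' flank; DNA-blocked outside the site) at 0.1 nM was incubated with 1 nM active mouse MILI or MIWI piRISC (synthetic 5'-monophosphorylated piRNA guide) with or without 500 nM mouse GTSF1 at 33 °C for 1 min to 16 h. Uncleaved targets were sequenced and normalised to non-target controls, and the pooled three trials were fitted to a burst-and-steady-state model to give the pre-steady-state cleavage rate (min^-1; k3 is constrained to at most 1e-4). Sequence is the target site only; target names encode pairing extent (gX:gY) and contiguous / 1-mismatch / 2-mismatch / bulge geometry. Fits with R² ≤ 0 are excluded.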
Take GGAGAGGAUACUAUACAACCUAGUACCUCA: the “pre-steady-state target cleavage rate” value amounted to 0.145 ± 0.031. As for CCUCUGCAUACUAUACAACCUACUACCUCA, the “pre-steady-state target cleavage rate” value was found to be 2.01 ± 0.12. For GGAGACGAUACUAUACAACCUACAUCCUCA the value was 0.342 ± 0.029. As to GGAGAGGGUACUAUACAACCUACUACCUCA, the “pre-steady-state target cleavage rate” value worked out at 1.17 ± 0.051. Take CCUCUCGAUACUAUACAACCUACUACCACA: the “pre-steady-state target cleavage rate” value amounted to 2.21 ± 0.12. As for GGACUGGAUACUAUACAACUUACUACCUCA, the “pre-steady-state target cleavage rate” value was 0.518 ± 0.023. Regarding CCUCUGCGAUACUAUACAACCUACUACCUCA, the “pre-steady-state target cleavage rate” value is 2.19 ± 0.12.

Turning to GGUCUGAAUACUAUACAACCUACUACCUCA, the “pre-steady-state target cleavage rate” value is 1.8 ± 0.097. For GCUCUGGAUACUAAUACAACCUACUACCUCA the value was 1.49 ± 0.09; for CCUCUGGUUACAAUACAACCUACUACCUCA, 2.15 ± 0.13.

As to GGAGAGGAUACUAUACAACCUACUGACCUCA, the “pre-steady-state target cleavage rate” value was 0.576 ± 0.034. For the sequence GGAGUGGAUAGUAUUCAACCUACUACCUCA, the “pre-steady-state target cleavage rate” value stood at 0.584 ± 0.064. For GGAGACCAUUCUAUACAACCUACAACCUCA, the “pre-steady-state target cleavage rate” value was found to be 0.667 ± 0.075. For the sequence GCUCUGGAUACAUAUACAACCUACUACCUCA, the “pre-steady-state target cleavage rate” value was 1.54 ± 0.083. For the sequence CUCUCUGGAUACUAUACAACCUACUACCUCA, the “pre-steady-state target cleavage rate” value worked out at 2.1 ± 0.13. For GGAGUCCAUACUAUACAACCUACUACCUCA the value was 1.63 ± 0.091. With CCUCAGGAUACUAUACAUCCUACUACCUCA the figure was 2.03 ± 0.12. Take GGACUGGAUACAAUACAAGCUACUACCUCA: the “pre-steady-state target cleavage rate” value was determined as 0.683 ± 0.041.

Turning to GCUGUGGUUACUAUACAACCUACUACCUCA, the “pre-steady-state target cleavage rate” value is 2 ± 0.13.

As for GGAGACCAUACUAUACAACCUACUACUUCA, the “pre-steady-state target cleavage rate” value is 2.14 ± 0.14. For GCUCAGGAUACUAUACAUCCUACUACCUCA the value was 1.85 ± 0.099; for GGAGAGGAAACUAUACAACGUACUACCUCA, 0.27 ± 0.037.

For the sequence GGUCUGAGAUACUAUACAACCUACUACCUCA, the “pre-steady-state target cleavage rate” value was 1.89 ± 0.11. Consider GGAGACCUAUCUAUACAACCUACUACACUCA, for which the “pre-steady-state target cleavage rate” value came out at 0.634 ± 0.061.

For the sequence GGAGACCUAUCUAUACAACCUUCUACCACA, the “pre-steady-state target cleavage rate” value came to 0.136 ± 0.015. For CCUCUGGAUAAUAUACAACCUACUACCUCA, the “pre-steady-state target cleavage rate” value stood at 2.06 ± 0.12. As for GGAGACCUAACUUACAACCUACUACCUCA, the “pre-steady-state target cleavage rate” value came out at 0.00932 ± 0.008. For GGUCUCCAUACUAUACAACCUACUACCUCA the value was 1.79 ± 0.1; for GCUCCUGGAUACUAUACAACCUACUACCUCA, 2.13 ± 0.11. With GCUCUAGAUACUAUACAACCUACUACCUCA the figure was 2.09 ± 0.12; with GGAGUGAGAUACUAUACAACCUACUACCUCA, 1.77 ± 0.094; with GGAGACGAUACAAUACAACCUACUACCUCA, 1.29 ± 0.097. On to GGUCGGGAUACUAUACAACCUACUACCUCA, for which the “pre-steady-state target cleavage rate” value was 1.66 ± 0.11. ACUCUGGAUACUAUACAACCUACUACCUCA: the “pre-steady-state target cleavage rate” value is 2.19 ± 0.13. Take CCUCUGGAUACUAUACAGACCUACUACCUCA: the “pre-steady-state target cleavage rate” value stood at 0.0114 ± 0.0052.

On to GGUCCGGAUACUAUACAACCUACUACCUCA, for which the “pre-steady-state target cleavage rate” value worked out at 1.76 ± 0.11. For GGUCUGAUACUAUACAACCUACUACCUCA, the “pre-steady-state target cleavage rate” value came to 1.79 ± 0.1.

In the case of GCUCUGGAUACUAUACAACCUACGACCUCA, the “pre-steady-state target cleavage rate” value turned out to be 1.22 ± 0.083.

On to GCUCUGGAUACUAUACAACCUCUACCUCA, for which the “pre-steady-state target cleavage rate” value came out at 0.00616 ± 0.003. Consider GGUCUAGGAUACUAUACAACCUACUACCUCA, for which the “pre-steady-state target cleavage rate” value is 1.83 ± 0.1. As for GGACUGGAUACUAUACCACCUACUACCUCA, the “pre-steady-state target cleavage rate” value turned out to be 1.17 ± 0.082. For GGAGUGGUUACUAUACAACCUAGUACCUCA the value was 0.371 ± 0.05; for GGAGACGAUACUAUACAGCCUACUACCUCA, 0.668 ± 0.028. On to GGAGACCUAUGUAUACAAUCUACUACCUCA, for which the “pre-steady-state target cleavage rate” value came out at 0.0144 ± 0.0036. As to GGAGUGGAUACUAUACUACCUAGUACCUCA, the “pre-steady-state target cleavage rate” value is 0.283 ± 0.04. As to GGAGACGAUACGUAUACAACCUACUACCUCA, the “pre-steady-state target cleavage rate” value was found to be 1.4 ± 0.13. For the sequence CCUCUGGAUACUUACAACCUACUACCUCA, the “pre-steady-state target cleavage rate” value is 1.3 ± 0.12. In the case of CCUCAGGAUACUUUACAACCUACUACCUCA, the “pre-steady-state target cleavage rate” value was found to be 2.1 ± 0.13. Regarding GGAGACCUUACUAUACAAGCUAGUACCUCA, the “pre-steady-state target cleavage rate” value is 0.471 ± 0.033. As for GGAGACCAUACUAAUACAACCUACUACCUCA, the “pre-steady-state target cleavage rate” value stood at 0.978 ± 0.08. On to GGUCUGGCAUACUAUACAACCUACUACCUCA, for which the “pre-steady-state target cleavage rate” value stood at 1.86 ± 0.12. For GGAGACCAUUCUUUACAACCUACUACCUCA the value was 0.387 ± 0.059; for GGACUGGAAACUAUACAACCUACUACCUCA, 1.44 ± 0.097. For GCUCUGGAUACUAUACAACCAUCUACCUCA the value was 0.0463 ± 0.011. With GGAGAGGAUACGUAUACAACCUACUACCUCA, the “pre-steady-state target cleavage rate” value amounted to 0.484 ± 0.047. Turning to GGAGUGCAUUCUAUACAACCUACUACCUCA, the “pre-steady-state target cleavage rate” value came out at 1.32 ± 0.11. Take CCUCUGGUUACUAUACAACCUACUACCACA: the “pre-steady-state target cleavage rate” value turned out to be 1.79 ± 0.14.

On to GGAGAGAUACUAUACAACCUACUACCUCA, for which the “pre-steady-state target cleavage rate” value was determined as 1.89 ± 0.11. For GCUCUAGGAUACUAUACAACCUACUACCUCA, the “pre-steady-state target cleavage rate” value is 1.85 ± 0.095. On to CCUCUGGAUACUAUACAACCUACUUACCUCA, for which the “pre-steady-state target cleavage rate” value is 2.2 ± 0.14.

With CCUCUAGGAUACUAUACAACCUACUACCUCA, the “pre-steady-state target cleavage rate” value is 2.12 ± 0.12. With CCUCAGGUUACUAUACAACCUACUACCUCA the figure was 2.5 ± 0.16; with CCUCUGGAUACUAAACAACCUACUACCUCA, 1.86 ± 0.12. On to GGAGACCAUUCUAUACAACCUACUACCACA, for which the “pre-steady-state target cleavage rate” value stood at 1.16 ± 0.1. As to GGAGUGGAUACUGAUACAACCUACUACCUCA, the “pre-steady-state target cleavage rate” value came out at 1.3 ± 0.098.

For GGUCUGGAUACUAUUCAACCUACAACCUCA, the “pre-steady-state target cleavage rate” value was 0.28 ± 0.033. With GGCCUGGAUACUAUACAACCUACUACCUCA the figure was 1.74 ± 0.098; with GGAGACCUUUCUAUACAACCUAGUACCUCA, 0.238 ± 0.034. Turning to GGUCUCGAUACUAUACAACCUACUACCUCA, the “pre-steady-state target cleavage rate” value was 1.83 ± 0.12.

For GGUCAGGAUACUAUUCAACCUACUACCUCA, the “pre-steady-state target cleavage rate” value stood at 1.79 ± 0.1. Turning to GCUCUGGAUACUAUCACAACCUACUACCUCA, the “pre-steady-state target cleavage rate” value came to 1.62 ± 0.12. As to CCUCUGGAAACUAUUCAACCUACUACCUCA, the “pre-steady-state target cleavage rate” value was 2.02 ± 0.13. For CCUCUGGAUCCUAUACAACCUACUACCUCA, the “pre-steady-state target cleavage rate” value stood at 1.38 ± 0.14. For the sequence GGAGUGCAUACUAUACAACGUACUACCUCA, the “pre-steady-state target cleavage rate” value is 0.714 ± 0.039. GGUGCUGGAUACUAUACAACCUACUACCUCA: the “pre-steady-state target cleavage rate” value came to 1.85 ± 0.11. With GGACUCGAUACUAUACAACCUACUACCUCA the figure was 1.69 ± 0.12; with GCUCAGGAUACUAUACAACCUACUACCACA, 1.75 ± 0.1.
